The panel holds about 83,000 compounds, 20% with a hit somewhere; the sample as a whole holds those more often.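 Growth was measured after 48 h exposure to one concentration of compound in 96-well plates. Values under 10 count as active.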 Unmarked numbers belong to inactive results. Active and inactive are the calls of the source.
What follows are compounds tested on MALME-3M melanoma (assay: NCI-60 one-dose screen, 48 h (100 = growth as untreated, 0 = no growth, -100 = all killed)). Details: 10 µM unless noted.
For `O=C(Nc1ccc(N2CCNCC2)cc1)c1[nH]ncc1Nc1cc(Oc2ccccc2)ncn1`, the growth was 58.4%. Work on `CS(=O)(=O)Nc1ccc(C(=O)NC(C(=O)NO)c2ccc(-c3cccc(F)c3)cc2)cc1` (configuration not stated) yielded a growth of 92%. With `CC[C@]1(O)C[C@@H]2CN(CCc3c([nH]c4ccccc34)[C@@](C(=O)OC)(c3cc4c(cc3OC)N(C)[C@H]3[C@@](O)(C(=O)OC)[C@H](OC(C)=O)[C@]5(CC)C=CCN6CC[C@]43[C@@H]65)C2)C1` the growth was 40.9%. Work on `O=C(CN1C(=O)/C(=C\c2ccc(Cl)cc2)SC1=S)Nc1ncc(Cc2ccc(Cl)cc2)s1` yielded a growth of 99.4%. `CCCCC(O)(c1ccc(Cl)cc1)C(CN1CCOCC1)c1ccc(Cl)cc1` (configuration not stated) showed a growth of 61.2%. For `O=C(Nc1ccc(C23CC4CC(CC(c5ccccc5)(C4)C2)C3)cc1)c1cccs1`, the growth was 84.5%. `O=C(COc1cc(O)c2c(=O)cc(-c3ccccc3)oc2c1)Nc1ccccc1` gave a growth of 97.7%. `COc1cc(C(=O)Nc2ccc(-c3nc4ccccc4[nH]3)cc2)cc(OC)c1OC` showed a growth of 81.3%. Work on `COC(=O)[C@@H]1CCCN1C(=O)[C@H]1CCCN1C(=O)[C@@H](Cc1c[nH]c2ccccc12)NC(=S)Nc1cc(C(F)(F)F)cc(C(F)(F)F)c1` yielded a growth of 71.1%. For `O=C(CCc1nnc2sc(-c3ccc(Cl)cc3Cl)nn12)c1nc2ncccc2[nH]1`, the growth was -47.6% (active). Work on `O=Cc1cc2ccccc2nc1Nc1nccs1` yielded a growth of 73.1%. For `O=C(CCc1nnc2sc(Cc3ccccc3Cl)nn12)c1nc2ncccc2[nH]1`, the growth was 94.4%. `NS(=O)(=O)c1ccc(CCN=C=S)cc1` showed a growth of 40.9%. `CCOc1cc(Cl)c(C(C)NC(=O)c2cccc(OC)c2)cc1OCC` (configuration not stated) was tested, and the growth was -70.4% (active). Compound `CN1CCN(Cc2ccc(C(=O)Nc3cncc(C#Cc4cnc5cccnn45)c3)cc2C(F)(F)F)CC1` has a growth of 28.3%. `COc1ccc2c(c1)C=C1CSCC3=Cc4cc(OC)ccc4OC13O2` gave a growth of 45.2%. `CN1CCN(Cc2ccc(NC(=O)c3cncc(C#Cc4nc(N)nc5[nH]ncc45)c3)cc2C(F)(F)F)CC1` was tested, and the growth was 68.6%. For `COc1cc(C(=O)O/N=C(\N)Cc2cccc3ccccc23)cc(OC)c1OC`, the growth was -85.9% (active). Compound `Nc1nc(-c2cnccn2)nn1-c1nc2ccccc2s1` has a growth of 104%. With `COC(=O)C1=C(C)NC(C)=C(C(=O)OC)C(N2C(=O)CCC2=O)C1` (configuration not stated) the growth was 80.8%. `COc1ccc(Br)c(/C=C2\SC(=Nc3ccc(O)cc3)NC2=O)c1` gave a growth of 89.6%. For `COc1ccc(Cn2c(Br)c3c(c2Br)-c2nc(NC(=O)c4ccc(OC)cc4)sc2CC3)cc1`, the growth was 4.4% (active). With `Nc1ncnc(N)c1NC(=O)c1ccc(OCc2ccccc2)cc1` the growth was 102%. `CCOc1ccc(-c2nonc2NC(=O)c2cccc(C)c2)cc1OCC` was tested, and the growth was 59.6%.

Each compound was assayed on MDA-MB-231 breast in the same assay as above. Details: 10 µM unless noted.
Work on `c1ccc2c(c1)oc1cc3sccc3nc12` yielded a growth of 101%. Compound `CC1=C(C(=O)OCC2CCN(C(=O)OC(C)(C)C)CC2)[C@H](c2cccc(C#N)c2)C2=C(CC(C)(C)CC2=O)N1` has a growth of 59.7%. `O=C(c1nc2ccccc2[nH]1)C1C(c2ccc([N+](=O)[O-])cc2)C2CC3CCCCC3N2[C@@]12C(=O)Nc1cc(Cl)ccc12` (some centres not stated) gave a growth of 26.6%. `Nc1ccn(C2O[C@H](CO)[C@@H](O)[C@H]2O)c(=O)n1` (some centres not stated) gave a growth of 82.8%. `Nc1ccc(-n2c(=O)oc3ccc(Cl)cc3c2=O)c(Cl)c1` was tested, and the growth was -25.6% (active). With `CC1=C(C(=O)OCC2CCN(C(=O)OC(C)(C)C)CC2)[C@@H](c2cccc(C#N)c2)C2=C(CC(C)(C)CC2=O)N1` the growth was 61.1%. Compound `N#Cc1c(N)nc2c(c1N)C(c1ccc(F)cc1)c1ccc(N)cc1O2` (configuration not stated) has a growth of 118%. `COc1ccc(Cn2c(Br)c3c(c2-c2cc(OC)c(OC)c(OC)c2)CCc2sc(NC(=O)c4ccc(OC)cc4)nc2-3)cc1` showed a growth of 87.1%. In the case of `O=c1cc(NC2CCN(CCCc3ccccc3)CC2)c2cc(Cl)ccc2o1`, the growth is reported as -62.2% (active). For `Brc1ccc(Oc2ccc(Nc3ncnc4onc(-c5ccccc5)c34)cc2)cc1`, the growth was 98.3%. `NNC(=O)CNC(=O)Nc1n[nH]c(=S)s1` gave a growth of 112%. For `COc1ccc(Cn2c(Br)c3c(c2-c2cc(OC)c(OC)c(OC)c2)CCc2sc(NC(C)=O)nc2-3)cc1`, the growth was 62.6%. Compound `COc1ccc(/C=C2\NC(=O)NC2=O)cc1O` has a growth of 114%. `Cc1cc2c(c(C)c1Cl)C(=O)/C(=C/c1ccco1)O2` showed a growth of 82.3%. With `O=C(Nc1ccc(N2CCNCC2)cc1)c1[nH]ncc1Nc1cc(Oc2ccccc2)ncn1` the growth was -20.9% (active). In the case of `CS(=O)(=O)Nc1ccc(C(=O)NC(C(=O)NO)c2ccc(-c3cccc(F)c3)cc2)cc1` (configuration not stated), the growth is reported as 42.1%. `CC[C@]1(O)C[C@@H]2CN(CCc3c([nH]c4ccccc34)[C@@](C(=O)OC)(c3cc4c(cc3OC)N(C)[C@H]3[C@@](O)(C(=O)OC)[C@H](OC(C)=O)[C@]5(CC)C=CCN6CC[C@]43[C@@H]65)C2)C1` was tested, and the growth was -15.3% (active). `O=C(CN1C(=O)/C(=C\c2ccc(Cl)cc2)SC1=S)Nc1ncc(Cc2ccc(Cl)cc2)s1` gave a growth of 104%. In the case of `CCCCC(O)(c1ccc(Cl)cc1)C(CN1CCOCC1)c1ccc(Cl)cc1` (configuration not stated), the growth is reported as 35.8%. `O=C(Nc1ccc(C23CC4CC(CC(c5ccccc5)(C4)C2)C3)cc1)c1cccs1` gave a growth of 87.5%. `O=C(COc1cc(O)c2c(=O)cc(-c3ccccc3)oc2c1)Nc1ccccc1` was tested, and the growth was 72.9%. Work on `COc1cc(C(=O)Nc2ccc(-c3nc4ccccc4[nH]3)cc2)cc(OC)c1OC` yielded a growth of 61.4%. With `COC(=O)[C@@H]1CCCN1C(=O)[C@H]1CCCN1C(=O)[C@@H](Cc1c[nH]c2ccccc12)NC(=S)Nc1cc(C(F)(F)F)cc(C(F)(F)F)c1` the growth was 25.4%. `O=C(CCc1nnc2sc(-c3ccc(Cl)cc3Cl)nn12)c1nc2ncccc2[nH]1` was tested, and the growth was -43.5% (active). For `O=Cc1cc2ccccc2nc1Nc1nccs1`, the growth was 68.6%. Work on `O=C(CCc1nnc2sc(Cc3ccccc3Cl)nn12)c1nc2ncccc2[nH]1` yielded a growth of 73%. Compound `NS(=O)(=O)c1ccc(CCN=C=S)cc1` has a growth of 15.6%. `CCOc1cc(Cl)c(C(C)NC(=O)c2cccc(OC)c2)cc1OCC` (configuration not stated) was tested, and the growth was -7.72% (active). `CN1CCN(Cc2ccc(C(=O)Nc3cncc(C#Cc4cnc5cccnn45)c3)cc2C(F)(F)F)CC1` gave a growth of 41%. `COc1ccc2c(c1)C=C1CSCC3=Cc4cc(OC)ccc4OC13O2` showed a growth of 16.4%. For `CN1CCN(Cc2ccc(NC(=O)c3cncc(C#Cc4nc(N)nc5[nH]ncc45)c3)cc2C(F)(F)F)CC1`, the growth was 100%. For `COc1cc(C(=O)O/N=C(\N)Cc2cccc3ccccc23)cc(OC)c1OC`, the growth was -46.6% (active). With `Nc1nc(-c2cnccn2)nn1-c1nc2ccccc2s1` the growth was 95.4%. `COC(=O)C1=C(C)NC(C)=C(C(=O)OC)C(N2C(=O)CCC2=O)C1` (configuration not stated) gave a growth of 95.8%. `COc1ccc(Br)c(/C=C2\SC(=Nc3ccc(O)cc3)NC2=O)c1` gave a growth of 108%. In the case of `COc1ccc(Cn2c(Br)c3c(c2Br)-c2nc(NC(=O)c4ccc(OC)cc4)sc2CC3)cc1`, the growth is reported as 52.6%. `Nc1ncnc(N)c1NC(=O)c1ccc(OCc2ccccc2)cc1` showed a growth of 104%. In the case of `CCOc1ccc(-c2nonc2NC(=O)c2cccc(C)c2)cc1OCC`, the growth is reported as 76.5%.

From PubChem BioAssay (NCI)
